# According to PubChem BioAssay AID1030 (National Center for Advancing Translational Sciences (NCATS), 2008):
# In all, about 220,000 compounds went through this assay and about 16,000 (7.3%) were called active. Where a call stands in place of a potency, no number is given. Inconclusive results (about 25%) are left out. For the sample, actives were picked, then their nearest neighbours and some compounds at random. A number with no mark means an inactive call. Calls come from the whole dose curve; as a rule, active = well fitted inhibition curve with a large enough effect (not every such curve was filed as active); inconclusive = small, poorly fitted or top-dose-only effect, or another doubt; inactive = no such curve, though single readings can be large or run the other way.
# Target: Aldehyde dehydrogenase 1A1 (Homo sapiens) (UniProt P00352)
# Experiment: qHTS Assay for Inhibitors of Aldehyde Dehydrogenase 1 (ALDH1A1)
# Settings: Purified ALDH1A1, NADH fluorescence, propionaldehyde substrate; series mostly up to 75.3 µM
# Potency is the fitted concentration of half-maximal effect.
# Chain of Aldehyde dehydrogenase 1A1 (Homo sapiens) (P00352 whole entry, looked up): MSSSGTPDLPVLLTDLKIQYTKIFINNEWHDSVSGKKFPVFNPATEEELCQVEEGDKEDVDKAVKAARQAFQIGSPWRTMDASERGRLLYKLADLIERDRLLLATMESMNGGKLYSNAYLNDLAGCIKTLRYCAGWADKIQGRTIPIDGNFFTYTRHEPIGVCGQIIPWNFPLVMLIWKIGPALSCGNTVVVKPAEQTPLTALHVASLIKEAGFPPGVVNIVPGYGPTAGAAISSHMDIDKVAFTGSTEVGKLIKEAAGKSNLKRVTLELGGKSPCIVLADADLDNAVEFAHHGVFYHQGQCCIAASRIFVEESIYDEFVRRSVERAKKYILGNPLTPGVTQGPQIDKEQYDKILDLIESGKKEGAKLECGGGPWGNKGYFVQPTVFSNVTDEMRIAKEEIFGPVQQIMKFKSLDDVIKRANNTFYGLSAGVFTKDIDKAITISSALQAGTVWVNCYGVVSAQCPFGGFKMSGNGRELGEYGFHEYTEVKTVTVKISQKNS
SMILES,"activity, negative = inhibition",Potency
CC1(C)CC(=O)C(C2=NC(C)(C)Cc3ccccc32)=C(O)C1,–,inactive
N#Cc1ccc(OCc2nnc(-c3ccc([N+](=O)[O-])cc3)o2)cc1,–,inactive
Nc1ccc(C(=O)NCc2ccccc2)cc1,–,inactive
COCCNC(=O)NC(=O)COC(=O)C1(c2ccc(Cl)cc2)CC1,–,inactive
CC(OC(=O)c1ccccc1OCc1ccc(Cl)cc1)C(N)=O (stereo unspecified),–,inactive
CCOc1ccccc1N=C1NC(=O)CS1,–,inactive
O=C(Nc1ccncc1)c1cc(-c2ccccn2)nc2ccc(Br)cc12,–,inactive
Cc1nn(C)c(Oc2ccccc2)c1[N+](=O)[O-],–,inactive
O=C(N/N=C/c1coc2ccccc2c1=O)c1cc2ccccc2o1,–,10 µM (active)
CCCCOc1ccc(C(=O)NCc2ccncc2)cc1,–,inactive
Cc1cc(C(=O)COC(=O)CNC(=O)c2ccc(F)cc2)c(C)n1Cc1ccco1,–,inactive
O=C(CO/N=C/c1ccccc1OC(F)F)NC1CCCC1,–,inactive
CCCn1c(N)c(C(=O)CSc2nnc(-c3cccnc3)n2-c2ccc(C)cc2C)c(=O)[nH]c1=O,–,inactive
CCc1cccc(C)c1NC(=S)N(CCCN1CCN(C)CC1)Cc1cccs1,–,inactive
CCOC(=O)c1cn(Cc2cccc(C)c2)nn1,–,inactive
CCCCC(O)(CCCC)C(=O)NN(C(=O)CCl)c1ccccc1,–,3.98 µM (active)
C/C(=N\NC(=O)c1nc(C)cc(C)n1)c1ccccc1,–,inactive
CCOc1ccc2nc(/N=C/c3nc(-c4ccccc4)oc3O)sc2c1,–,inactive
N#CC1=C(SCc2ccc(C#N)cc2)N=C(N)C(c2nc(-c3ccccc3)cs2)C12CCCCC2 (stereo unspecified),–,inactive
O=C(CN1CCN(c2ccc(O)cc2)CC1)NC1CCCc2ccccc21 (stereo unspecified),–,11.2 µM (active)
Cc1nnc(SCC(=O)N2CCOCC2)[nH]c1=O,–,inactive
Cc1ccc(CNC(=O)c2cccnc2Cl)cc1,–,inactive

SMILES,"activity, negative = inhibition",Potency
CCCCS(=O)(=O)N1C2=NC(C(=O)OC)=C(C(=O)OC)[C@@H]3N(Cc4ccccc4)c4ccccc4[C@]23C[C@H]1C(=O)OC,1.36% [at 13.5 µM],–
Cc1cc(=O)[nH]c(N/N=C/c2c(C)nn(-c3ccccc3Cl)c2Cl)n1,–,5.01 µM (active)
COc1ccc(C(=O)N(Cc2ccc(N(C)C)cc2)C2CCS(=O)(=O)C2)cc1 (stereo unspecified),–,5.62 µM (active)
Cc1ccc(F)c(NC(=O)CCc2ccccc2)c1,–,inactive
CC[N+]1(CC)CC2=Cc3ccccc3CC2C1 (stereo unspecified),–,inactive
Cc1ccc(S(=O)(=O)N2CCCC2C(=O)NCc2ccco2)cc1 (stereo unspecified),–,28.2 µM (active)
COC(=O)c1cccc(-n2[nH]nnc2=S)c1,–,2.82 µM (active)
CCOC(=O)c1sc(NC(=O)CSc2nnc(-c3ccco3)o2)c(C(=O)OCC)c1C,–,inactive
Oc1ccc(-c2nncn2-c2ccccc2)cc1,–,inactive
Cc1cc(C)nc(/N=C2\NC(=O)CC(C(=O)O)N2c2ccc(Cl)cc2Cl)n1 (stereo unspecified),–,inactive
COc1ccc(/C=C(\NC(=O)c2ccc(OCC(C)C)cc2)C(=O)OCc2ccco2)cc1,–,inactive
CCOC(=O)N1CCC(=NNC(N)=O)CC1,–,inactive
c1ccc(Nc2n[nH]nc2-c2ccccc2)cc1,–,inactive
O=C(CSc1cccc[n+]1[O-])c1ccc(Cl)cc1,–,inactive
CCCCNC(=O)c1ccc(-n2c(=S)[nH]c3ccccc3c2=O)cc1,–,inactive
CCn1c(SCC(=O)c2ccc(Cl)s2)nnc1-c1cccs1,–,inactive
C=C(C)Cn1c(N2CCCC2)nc2c1c(=O)[nH]c(=O)n2C,–,inactive
O=C1N(Cc2ccc3c(c2)OCO3)c2ccccc2C1(O)c1c[nH]c2ccccc12 (stereo unspecified),–,3.16 µM (active)
OC(COc1ccc(CN2CCSCC2)cc1)CN1CCCCC1 (stereo unspecified),–,inactive
COCCNC(=S)Nc1cc(S(=O)(=O)N2CCOCC2)ccc1N1CCCCC1,–,5.01 µM (active)
CCOC(=O)c1cc(-c2ccc(F)cc2)n(CC(=O)NCc2ccccn2)c1C,–,inactive
CC(=O)[C@H](C(c1ccccc1)N1CCOCC1)N1CCOCC1 (stereo partly specified),-3.8% [at 13.5 µM],–

SMILES,"activity, negative = inhibition",Potency
CCc1ccccc1N1CN(Cc2ccco2)CNC1=S,–,inactive
Cc1ccc(C(=O)N/C(=C/c2cccs2)C(=O)NCC2CCCO2)cc1 (stereo unspecified),–,inactive
COc1ccc(N2CCN(c3ccc([N+](=O)[O-])nc3)CC2)cc1,–,inactive
COc1cccc(CN2CCNC(=O)C2CC(=O)N(C)CCc2ccccn2)c1 (stereo unspecified),–,inactive
O=S(=O)(NCCNS(=O)(=O)c1ccccc1)c1ccccc1,–,inactive
COc1ccccc1NC(=O)/C=C/C(N)=O,–,28.2 µM (active)
Cc1ccc(-c2cc(C(=O)NN)n[nH]2)o1,–,inactive
Cc1ccc2nc(C)cc(N/N=C/c3ccc(F)cc3)c2c1,–,inactive
CNC(=O)CSc1nnnn1-c1ccc(C)cc1C,–,inactive
Cc1ccc(/C=N\n2c(-c3ccccc3)n[nH]c2=S)s1,–,inactive
COc1ccc(C(C)=O)cc1CSc1nc2nc(C)cc(C)n2n1,–,20 µM (active)
CN(C)c1ccc(/C=C2\NC(=S)N(Cc3ccccc3)C2=O)cc1,–,11.2 µM (active)
CS(=O)(=O)c1ccc2nnn(OCC(=O)Nc3cccc(C#N)c3)c2c1,–,10 µM (active)
CC(C)Oc1ccc(CC(=O)NNC(=S)Nc2ccc(Br)cc2)cc1,–,10 µM (active)
COc1ccc(Cn2nnc3c(=O)[nH]c(C4CCN(C(=O)c5ccccc5Cl)CC4)nc32)cc1,–,14.1 µM (active)
COc1ccc2c(CC(=O)OCC(=O)NC(N)=O)coc2c1,–,inactive
Cn1c(=O)c2c(nc(OCc3cccnc3)n2Cc2ccccc2)n(C)c1=O,–,10 µM (active)
CCOC(=O)C1(Cc2ccc(Cl)cc2)CCN(C(=O)C2=NNC(=O)CC2)CC1,–,inactive
COc1cccc(/C=N/NC(=O)c2cccc([N+](=O)[O-])c2)c1OS(=O)(=O)c1ccc(C)cc1,–,inactive
Cc1cc(C)n2nc(C(=O)N3CCN(Cc4ccc5c(c4)OCO5)CC3)nc2n1,–,inactive
O=C(NCc1ccc(F)cc1)C(c1ccccc1)N(C(=O)c1csnn1)C1CC1 (stereo unspecified),–,inactive
O=C(CN1C(=O)NC2(CCCC2)C1=O)NCC1CCCO1 (stereo unspecified),–,inactive
